Bioassay records from PubChem BioAssay.
TIM10 inh = growth inhibitors of isogenic TIM10 control yeast, primary screen, counter-screen for tim10-1 yeast inhibitor project, luminescence, uHTS. 330,000 tested, 1.4% active. S. cerevisiae TIM10 strain growth, BacTiter-Glo luminescence, 24 h. inhibition, % at 10 µM;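 active means inhibition of 40% or more at the single tested concentration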;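 further: wild-type TIM10 isogenic control strain grown at permissive 25 °C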
PfHsp90 yeast 2 = growth inhibition of PfHsp90-expressing yeast, primary screen, antimalarial PfHsp90 inhibitor project, S. cerevisiae, BacTiter-Glo luminescence, single point, set 2. BacTiter-Glo ATP, 48 h; yeast lacking PDR1 and PDR3 efflux regulators. AID 504621, 2011. inhibition, % at 9.4 µM. 310,000 tested, 0.32% active;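 active means every replicate shows inhibition above about 80%, whatever the replicate mean, limit read from the data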
NLRP3 yeast inh = NALP3 inflammasome inhibitors in reconstituted yeast, primary screen, luminescence, uHTS. inhibition, % at 10 µM. Yeast reconstituted NLRP3/ASC/caspase-1, beta-gal luminescence, 24 h. 330,000 tested, 0.39% active;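 active means inhibition of 50% or more; inactive means inhibition below 50%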
NALP1 yeast inh = NALP1 inflammasome inhibitors in reconstituted yeast, colorimetric, S. cerevisiae, triplicate retest | S. cerevisiae NALP1/ASC/caspase-1 growth, X-gal OD620, 72 h | inhibition, % at 10 µM | 280,000 tested, 0.61% active | AID 2071, 2009; in the data active means inhibition mostly above about 24%, no sharp cut-off; inactive means mostly below about 32%
tim23-1 inh = growth inhibitors of tim23-1 mutant yeast, primary screen, luminescence, uHTS. S. cerevisiae tim23-1 growth, BacTiter-Glo luminescence, 24 h. inhibition, % at 20 µM. 330,000 tested, 1.3% active. AID 463212, 2010;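 active means growth inhibition of the mutant yeast at or above 50%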;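 further: temperature-sensitive mutant grown at 25 °C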
tim10-1 inh = growth inhibitors of tim10-1 mutant yeast, primary screen, luminescence, uHTS. inhibition, % at 20 µM. S. cerevisiae tim10-1 ts strain growth, BacTiter-Glo, 24 h. 330,000 tested, 2.2% active;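 active means inhibition of at least 40%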;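 further: mutant grown at 25 °C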
TIM10 conf = growth inhibitors of wild-type TIM10 yeast, confirmation, counter-screen for tim10-1 synthetic lethality project, single concentration, luminescence, S. cerevisiae | shares compounds with TIM10 inh | inhibition, % at 10 µM | S. cerevisiae tim10 strain growth, BacTiter-Glo luminescence, 24 h | 4,600 tested, 63% active;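 active means inhibition of yeast growth at or above a set limit in either of two replicates at 10 µM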; further: this counterscreen used the strain with wild-type TIM10
tim23-1 conf = tim23-1 mutant yeast growth inhibitors, confirmation, luminescence, single concentration; shares compounds with tim23-1 inh; S. cerevisiae tim23-1 growth, BacTiter-Glo luminescence, 24 h; inhibition, % at 20 µM; 4,400 tested, 83% active; AID 463218, 2010;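 active means inhibition above about 39% in either of two replicate wells at 20 µM, limit read from the data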;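 further: temperature-sensitive tim23-1 mutant grown at 25 °C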
Hits are given with their value; . = inactive; / = not tested or not shown. Compounds with a hit are over-represented: about 4.2% of the library has one in this group of screens.

SMILES	TIM10 inh	PfHsp90 yeast 2	NLRP3 yeast inh	NALP1 yeast inh	tim23-1 inh	tim10-1 inh	tim23-1 conf	others
O=S(=O)(NC1CCCCCCC1)OCC(Cl)(Cl)Cl	.	/	.	.	50.4	.	59.1
COP(=O)(OC)/C(C=O)=N/Nc1ccc([N+](=O)[O-])cc1	.	.	.	.	51.7	.	50.1
COCCCn1c(N)c(C(=O)OC(C)COC)c2nc3ccccc3nc21 (stereo not drawn)	.	.	.	.	.	.	/
O=c1c2ccccc2nc(/C=C/c2ccccc2)n1-c1ccccc1O	.	.	.	.	50.8	.	44.2
CCC(C)C1(CC)C(=O)NC(=O)N=C1N (stereo not drawn)	.	.	.	.	.	.	/
COP(=S)(OC)SCN1C(=O)c2ccccc2C1=O	.	.	.	.	.	.	/
CC1(C)OC(c2ccccc2)=C/C(=C/C=C2C(=O)NC(=S)NC2=O)O1	.	/	.	.	57.4	.	62.9
O=c1c2ccccc2nc(/C=C/c2ccc(O)cc2)n1-c1ccccc1O	.	.	.	.	.	.	/
O=C(CSC1c2ccccc2-c2ccccc21)N/N=C/c1ccccc1O	47.1	.	.	.	52.3	.	58.4	TIM10 conf=58.4
CCC(C)NC(=O)c1c(N)n(CCCOC)c2nc3ccccc3nc12 (stereo not drawn)	.	.	.	.	52.5	.	48.1
COc1cc(-n2c(=S)[nH]c3ccccc3c2=O)c(Cl)cc1Cl	.	/	.	.	51.6	.	.
Cc1ccc(Cn2cc(C=O)c(-c3ccc(F)cc3)n2)cc1	.	.	.	.	.	.	/
Cc1ccc(-c2nn(Cc3ccccc3)cc2C=O)cc1C	52.1	.	.	/	52.6	.	58.4	TIM10 conf=55.4
O=c1[nH]c(=S)n(CCC2=CCCCC2)c(O)c1/C=N/N1CCOCC1	.	/	.	.	52.0	.	36.8
CC(=O)NN1C(=O)c2ccccc2NC1c1cccnc1 (stereo not drawn)	.	.	.	.	.	.	/
CN1CCc2cc3c(c4c2C1Cc1ccccc1-4)OCO3 (stereo not drawn)	.	.	.	.	67.2	.	67.3
CCCCCc1nc2c(c(=O)c3ccccc3n2C)c(=O)n1C1CCCCCC1	.	.	.	.	70.4	.	.
O=c1c2ccccc2nc(/C=C/c2ccc(F)cc2)n1-c1ccccn1	.	/	.	.	.	.	/
Cc1nc2ccccc2c(=O)n1/N=C/c1cc(Br)cc(Br)c1O	73.0	.	.	/	83.5	.	88.9	TIM10 conf=.
Cc1ccccc1-n1c(/C=C/c2ccccn2)nc2ccccc2c1=O	.	.	.	.	51.9	.	43.1
CC/C(=C\C=C\[C@@H]1C=C[C@@H]2CCC[C@H]2[C@@H]1C(=O)c1ccc[nH]1)[C@@H]1O[C@@H]([C@@H](C)C(=O)O)CC[C@@H]1C	.	/	.	.	.	.	/
O=c1c(C=Nc2cccnc2Cl)c(O)n(CCCCl)c(=O)n1C1CCCCC1	.	.	.	.	.	.	/
CC[C@H](C)[C@@H]1O[C@@]2(C=CC1C)CC1C[C@@H](CC=C(C)C(O[C@H]3CC(OC)C(O[C@H]4CC(OC)C(O)C(C)O4)C(C)O3)C(C)C=CC=C3CO[C@@H]4C(O)C(C)=C[C@@H](C(=O)O1)[C@]34O)O2 (stereo partly drawn)	.	/	.	/	.	.	/
Cn1cccc1/C=C1/C(=O)NC(=S)N(Cc2ccc(F)cc2)C1=O	84.3	.	.	/	.	.	/	TIM10 conf=85.7
O=S(=O)(NC1CCCC1)OCC(Cl)(Cl)Cl	.	.	.	.	.	.	/
O=C(c1cc(F)ccc1F)C1CCCN(Cc2ccc3nonc3c2)C1 (stereo not drawn)	.	/	.	.	.	.	/
CCC(CO)(C(=O)OC1C[N+]2(C)CCC1CC2)c1ccccc1 (stereo not drawn)	.	.	.	.	.	.	/
Cc1ccc(-c2nn(Cc3ccccc3)cc2C=O)cc1	.	.	.	/	57.4	.	54.9
Cc1ccc(-c2nn(Cc3ccccc3)cc2C(=O)O)cc1	.	.	.	/	.	.	/
CC#CP(=O)(OC)C(O)(CF)c1ccccc1 (stereo not drawn)	.	.	.	.	.	.	/
